LASV entry inh = Lassa virus entry inhibition; Lassa virus pseudotype entry inhibition, cell reporter; Potency, µM (highest dose often 37.9 µM), hits mostly inhibitors; 300,000 compounds, 1.2% hits; calls by dose curve; tested in HEK293 cells; further: nearly all actives have a fitted effect of over 50% in size
SARS PLpro yeast = inhibitors of SARS-CoV papain-like protease in yeast; 330,000 compounds, 0.19% hits; Potency, µM (titrated, usually from 32.9 µM), actives largely listed as activators; S. cerevisiae expressing SARS-CoV PLpro, growth rescue; calls by dose curve; further: nearly all actives have a fitted effect of over 55% in size
FMDV inh = antivirals against foot and mouth disease virus | FMDV antiviral cell-based qHTS | Potency, µM (top dose mostly 57.9 µM), hits mostly inhibitors | 410,000 compounds, 1.2% hits | AID 1159524; calls by dose curve; tested in HEK293T cells; further: read-out not given here; nearly all actives have a fitted effect of over 45% in size
HCV inh = HCV inhibition; Huh7.5.1 HCVcc-Cre infection, luciferase reporter, 44 h; 340,000 compounds, 3.4% hits; Potency, µM (top dose mostly 41.8 µM), usual class: inhibitors; active means well fitted inhibition curve with a large enough effect; inconclusive means small, poorly fitted or top-dose-only effect, or another doubt; inactive means no such curve, though single readings can be large or run the other way
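Seed cells (1,000/well) for 4 h; treat with compound and infect with HCVcc-Cre, moi about 0.5. Incubate 44 h, then detect luciferase activity.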
HCMV antiviral = inhibitors of human cytomegalovirus | 410,000 compounds, 4.5% hits | activity change, negative = inhibition, % at 57.5 µM | HFF cells, HCMV-luciferase reporter, 72 h; active compounds read low; in the data active means activity change below about -60%; inconclusive means no clear call, values can overlap the other calls; inactive means above about -39%
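Two compound doses tested in HFFs infected with HCMV-luciferase, MOI 1 PFU/cell, 72 h at 37C. Lysate luminescence read with OneGlo; data normalized against buffer-only and 10uM Salinomycin inhibitor controls.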
Marburg entry inh = Marburg virus entry inhibition | Potency, µM (doses to about 37.8 µM), usual class: inhibitors | Marburg virus pseudotyped entry inhibition, cell reporter | AID 540276 | 300,000 compounds, 1.8% hits; calls by dose curve; tested in HEK293 cells
Each line names hits and unclear results; the compound was inactive in the other large screens. Most compounds without a hit are left out; they make up all but 8% or so of the library.

COCCn1c(=S)[nH]c2cc(C(=O)N3CCc4ccccc43)ccc2c1=O	LASV entry inh inconclusive, FMDV inh 7.9µM, HCV inh inconclusive, HCMV antiviral -70, Marburg entry inh inconclusive
O=C(Nc1cccc(C(=O)Nc2ccc(Cl)cn2)c1)c1ccccc1	HCV inh 13µM (no result: LASV entry inh, Marburg entry inh)
CCOc1cc(/C=N/NC(=O)Cc2ccc(C(F)(F)F)cc2[N+](=O)[O-])c(Br)cc1OC	HCV inh inconclusive
Cc1[nH]n(-c2ccc([N+](=O)[O-])cc2)c(=O)c1C=NCCc1ccc(S(N)(=O)=O)cc1	none
Cc1ccc(SCCNC(=O)CN(c2ccccc2)S(=O)(=O)N(C)C)cc1	none (no result: SARS PLpro yeast, HCV inh)
CCOc1ccc(CCNC(=O)CN2CCN(Cc3ccccc3F)C2=O)cc1OCC	LASV entry inh inconclusive, HCV inh 11.2µM, Marburg entry inh inconclusive
Cc1ccc(NC(=O)C(=O)NCC(c2ccc3c(c2)OCO3)N2CCN(c3ccccc3)CC2)cc1 (stereo not drawn)	none (no result: SARS PLpro yeast, HCV inh, Marburg entry inh)
Cc1ccc(S(=O)(=O)C2CS(=O)(=O)CC2O)cc1 (stereo not drawn)	none (no result: FMDV inh)
c1ccc(-c2noc(-c3cccnc3NCc3ccco3)n2)cc1	none (no result: SARS PLpro yeast, HCV inh)
O=C1COc2ccc(S(=O)(=O)CCC(=O)N3CCN(c4cccc(C(F)(F)F)c4)CC3)cc2N1	LASV entry inh inconclusive, FMDV inh inconclusive, HCV inh inconclusive, HCMV antiviral -68, Marburg entry inh inconclusive
COCCOC(=O)c1[nH]c2c(c1C)C(=O)CC(c1cc(OC)c(OC)c(OC)c1)C2 (stereo not drawn)	LASV entry inh inconclusive, FMDV inh inconclusive, HCV inh 12.6µM, Marburg entry inh 10µM
Cc1ccc(C)c(S(=O)(=O)N2CCN(c3nc(-c4cccnc4)nc4ccccc34)CC2)c1	FMDV inh inconclusive, HCV inh 11µM (no result: LASV entry inh, Marburg entry inh)
CN(c1ccccc1)S(=O)(=O)c1ccc(Cl)nc1	none
Cc1ccc(/C=C2\SC(=S)N(CCCC(=O)Nc3nccs3)C2=O)cc1	HCMV antiviral inconclusive, Marburg entry inh inconclusive
CC(=O)c1cccc(Nc2ccc(-c3ccccc3F)nn2)c1	HCV inh inconclusive, Marburg entry inh inconclusive
Fc1ccc(NC(=S)Nc2ccc(F)c(Cl)c2)cc1Cl	FMDV inh inconclusive, HCV inh inconclusive (no result: HCMV antiviral)
COc1ccc(-c2n[nH]c3c2C(c2ccc(O)cc2)N(c2ccc(Br)cc2)C3=O)cc1 (stereo not drawn)	FMDV inh 31.6µM (no result: SARS PLpro yeast, HCV inh)
CC(=O)Nc1ccc(NC(=O)Cc2ccc(-c3ccccc3)cc2)cc1	none (no result: LASV entry inh, Marburg entry inh)
CCN(CC)S(=O)(=O)c1ccc2oc(C(=O)Nc3ccc(OC)cc3OC)c(C)c2c1	LASV entry inh 6.5µM, Marburg entry inh inconclusive
Cc1cc(C)c(S(=O)(=O)N2CCN(C(=O)c3cc4ccccc4oc3=O)CC2)c(C)c1	HCV inh inconclusive, HCMV antiviral -102 (no result: LASV entry inh, Marburg entry inh)
CCN(Cc1ccccc1)C(=O)c1cc(-c2ccccc2)n[nH]1	none (no result: SARS PLpro yeast, HCV inh, Marburg entry inh)
O=C(Nc1nc(-c2ccc(S(=O)(=O)N3CCCCCC3)cc2)cs1)c1ccccc1	LASV entry inh inconclusive, FMDV inh 11µM, HCV inh inconclusive, HCMV antiviral -73
CNc1oc(-c2ccc(F)cc2)nc1S(=O)(=O)c1ccccc1	HCMV antiviral inconclusive
O=C(CCSc1nc(-c2ccco2)cc(C(F)(F)F)n1)NCc1ccccn1	HCV inh 11µM
CCOc1ccc(S(=O)(=O)NCc2ccncc2)cc1NC(=O)c1ccccc1	LASV entry inh inconclusive, HCV inh 1.8µM, HCMV antiviral -87, Marburg entry inh 3.5µM
O=Cc1cn(CC(O)Cn2cc(C=O)c3ccccc32)c2ccccc12	Marburg entry inh inconclusive
CC(C)(C)OC(=O)N1CCC(C(=O)Nc2cccc(C(=O)NCCCCc3ccccc3)c2)CC1	FMDV inh 18µM, HCV inh inconclusive (no result: LASV entry inh, SARS PLpro yeast, Marburg entry inh)
COc1ccc(N2CCN(c3cc(C)c4ccc(C)cc4n3)CC2)cc1	LASV entry inh inconclusive, FMDV inh inconclusive, HCMV antiviral -64.3, Marburg entry inh inconclusive
CN(Cc1cccc(-c2cccnc2)c1)C(=O)Oc1ccc([N+](=O)[O-])cc1	FMDV inh 35µM (no result: LASV entry inh, SARS PLpro yeast, HCV inh, Marburg entry inh)
CCCc1nc(SCC(=O)Nc2ccc(N3CCOCC3)cc2)c2ccccc2n1	FMDV inh inconclusive, Marburg entry inh 0.71µM
COc1ccccc1Cn1c(C(C)C)nc2ccccc21	none (no result: LASV entry inh, Marburg entry inh)
COc1ccccc1Nc1nc(-c2ccc3c(c2)NC(=O)CO3)cs1	FMDV inh inconclusive, HCV inh 10µM, HCMV antiviral -64 (no result: LASV entry inh, Marburg entry inh)
COc1ccc(CCNCc2ccc(OCc3ccc(Cl)nc3)c(OC)c2)cc1OC	HCV inh inconclusive, Marburg entry inh 12.6µM
Cc1ccc(C)c(NC(=O)/C(C#N)=C/c2cn(CC(=O)NCc3ccco3)c3ccccc23)c1	HCV inh inconclusive, HCMV antiviral -100, Marburg entry inh inconclusive
O=C1C=C(N2CCN(C(=O)c3ccccc3)CC2)C2(CCCCC2)O1	HCMV antiviral -77
CCc1cnc2c(c1SCC(=O)NCc1ccc(F)cc1)c(=O)n(C)c(=O)n2C	HCMV antiviral inconclusive (no result: SARS PLpro yeast, HCV inh, Marburg entry inh)
COc1ccc(N2CCN(c3cc(C)c4cccc(C)c4n3)CC2)cc1	LASV entry inh inconclusive, HCMV antiviral -73.7, Marburg entry inh inconclusive
CCCCCOC(=O)c1ccc(NC(=O)c2ccco2)cc1	FMDV inh inconclusive
CCc1ccc(/C=C2\SC(=S)N(CCCC(=O)Nc3nccs3)C2=O)cc1	HCMV antiviral -93
COc1cc(NS(C)(=O)=O)ccc1Cc1c2ccccc2nc2ccccc12	none (no result: LASV entry inh, SARS PLpro yeast, HCV inh, HCMV antiviral, Marburg entry inh)
CC(C)=CCC/C(C)=C/CNC(=O)C[C@H]1C[C@H](C(=O)N2CCOCC2)[C@@]2(CCC3CCCC3)c3[nH]c4cc(CCC(=O)N(C)C)ccc4c3CCN2C1=O	FMDV inh inconclusive, HCV inh 11.2µM, HCMV antiviral -107.9 (no result: LASV entry inh, Marburg entry inh)
O=C1C=CN(S(=O)(=O)c2ccc(Cl)cc2)C(c2cccs2)C1 (stereo not drawn)	none (no result: LASV entry inh, SARS PLpro yeast, FMDV inh, HCV inh, Marburg entry inh)
Cc1cccc(C)c1NC(=O)CN(Cc1ccc(Br)cc1)S(=O)(=O)c1ccccc1	Marburg entry inh inconclusive (no result: SARS PLpro yeast, HCV inh)
CN(C(=O)CCn1c(=S)oc2ccccc21)c1ccc(F)cc1	HCMV antiviral -89 (no result: LASV entry inh, Marburg entry inh)
COc1ccc(C2=Nc3ccccc3NC(=O)C2N(C(=O)c2ccnc3ccccc23)c2ccccc2)cc1 (stereo not drawn)	HCMV antiviral -82 (no result: LASV entry inh, SARS PLpro yeast, HCV inh, Marburg entry inh)
COc1ccc(NC(=O)c2ccc3nc(CCc4ccccc4)oc3c2)cc1	none (no result: SARS PLpro yeast, HCV inh, Marburg entry inh)
COCCCNC(=O)c1sc2ncn(CC(=O)Nc3ccc(C)c(Cl)c3)c(=O)c2c1C	HCV inh inconclusive
CC(=O)c1ccc(NC(=O)C2CCN(S(=O)(=O)c3ccc4c(c3)CCCN4C(=O)C3CCC3)CC2)cc1	FMDV inh inconclusive (no result: SARS PLpro yeast, HCV inh, Marburg entry inh)
